Measurements reported in the supplement of paper PMC10849652.
Targets with a hit are over-represented here; the source holds about 7,900 in all. About 0.6% of all pairs of compound and target were hits.

compound: CCCS(=O)(=O)Nc1ccc(F)c(C(=O)c2c[nH]c3ncc(-c4ccc(Cl)cc4)cc23)c1F [vemurafenib]; test: log2 fold change, soluble protein after heating vs DMSO (PISA); higher = thermal stabilisation; K562 cells, 10 uM, 30 min; active = over 0.2 and 3.5 SD of the protein, either way, in both replicates (recomputed)
How it was run: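 Values are thermal stability changes relative to control samples and are taken from duplicates. They are stated as log2 fold changes. Before quantification by TMTpro 16plex LC-MS/MS with equalised channel sums, K562 cells at 2×10^6 cells/mL were treated with 10 μM compound for 30 min, heated in aliquots for 3 min across 48°C-58°C, pooled, extracted in PBS with 0.5% NP-40 at 4°C, and centrifuged at 21,000xg for 90 min to give the soluble supernatant.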

UniProt Q13257, sequence (Q13257 whole entry, looked up): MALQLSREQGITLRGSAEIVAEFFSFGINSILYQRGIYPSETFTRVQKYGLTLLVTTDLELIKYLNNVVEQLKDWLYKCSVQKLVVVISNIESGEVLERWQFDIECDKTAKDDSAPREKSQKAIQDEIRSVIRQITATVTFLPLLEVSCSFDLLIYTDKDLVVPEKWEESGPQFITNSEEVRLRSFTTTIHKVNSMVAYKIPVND
UniProt P01130, sequence (P01130 whole entry, looked up): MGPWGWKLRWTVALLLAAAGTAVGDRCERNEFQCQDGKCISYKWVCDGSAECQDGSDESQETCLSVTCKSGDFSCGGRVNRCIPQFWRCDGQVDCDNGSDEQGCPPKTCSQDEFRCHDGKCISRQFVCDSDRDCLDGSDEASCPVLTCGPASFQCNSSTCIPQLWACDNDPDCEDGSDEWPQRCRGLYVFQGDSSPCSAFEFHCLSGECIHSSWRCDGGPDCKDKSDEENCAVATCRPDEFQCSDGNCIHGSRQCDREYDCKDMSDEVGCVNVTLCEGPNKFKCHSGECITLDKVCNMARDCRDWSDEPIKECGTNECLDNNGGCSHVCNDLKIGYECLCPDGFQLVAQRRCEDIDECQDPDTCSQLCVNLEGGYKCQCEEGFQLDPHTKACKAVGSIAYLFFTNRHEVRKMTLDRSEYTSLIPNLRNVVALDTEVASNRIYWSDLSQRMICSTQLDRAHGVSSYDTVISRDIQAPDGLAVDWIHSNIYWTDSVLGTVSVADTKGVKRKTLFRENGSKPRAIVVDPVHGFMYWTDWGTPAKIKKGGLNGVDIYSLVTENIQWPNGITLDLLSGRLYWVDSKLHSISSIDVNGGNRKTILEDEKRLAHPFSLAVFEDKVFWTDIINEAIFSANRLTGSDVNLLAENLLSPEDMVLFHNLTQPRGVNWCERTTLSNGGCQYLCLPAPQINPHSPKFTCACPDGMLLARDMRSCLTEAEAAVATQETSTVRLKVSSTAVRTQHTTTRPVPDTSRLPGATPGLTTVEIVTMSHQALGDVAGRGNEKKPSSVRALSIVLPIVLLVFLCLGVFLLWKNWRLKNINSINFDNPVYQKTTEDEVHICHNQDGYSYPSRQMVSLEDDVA
UniProt Q8IWB1, sequence (Q8IWB1 whole entry, looked up): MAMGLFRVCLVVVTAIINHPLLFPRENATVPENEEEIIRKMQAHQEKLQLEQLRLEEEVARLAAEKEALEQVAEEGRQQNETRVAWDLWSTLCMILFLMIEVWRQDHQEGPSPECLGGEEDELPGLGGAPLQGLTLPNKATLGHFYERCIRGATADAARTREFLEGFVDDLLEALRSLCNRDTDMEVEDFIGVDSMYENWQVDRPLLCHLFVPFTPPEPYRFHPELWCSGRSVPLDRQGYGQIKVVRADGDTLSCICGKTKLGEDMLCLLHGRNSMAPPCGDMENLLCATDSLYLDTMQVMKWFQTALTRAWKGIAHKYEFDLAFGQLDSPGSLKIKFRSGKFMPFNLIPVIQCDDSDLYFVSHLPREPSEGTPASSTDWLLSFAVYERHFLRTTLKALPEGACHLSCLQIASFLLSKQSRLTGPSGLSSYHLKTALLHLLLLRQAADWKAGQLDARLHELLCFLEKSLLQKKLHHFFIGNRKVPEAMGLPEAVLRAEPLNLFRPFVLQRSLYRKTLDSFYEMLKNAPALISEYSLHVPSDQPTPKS
UniProt P53778, sequence (P53778 whole entry, looked up): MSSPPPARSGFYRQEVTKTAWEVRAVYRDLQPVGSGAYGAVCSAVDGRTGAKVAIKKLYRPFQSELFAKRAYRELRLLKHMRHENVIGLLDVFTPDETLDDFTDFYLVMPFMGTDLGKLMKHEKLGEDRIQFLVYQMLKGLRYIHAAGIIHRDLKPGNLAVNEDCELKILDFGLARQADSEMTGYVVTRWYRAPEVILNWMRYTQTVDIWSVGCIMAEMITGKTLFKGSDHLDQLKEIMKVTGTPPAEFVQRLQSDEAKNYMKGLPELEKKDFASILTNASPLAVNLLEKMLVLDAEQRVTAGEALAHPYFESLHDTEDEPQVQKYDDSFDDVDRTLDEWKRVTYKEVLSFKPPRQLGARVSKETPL
UniProt Q9NYL2, sequence (Q9NYL2 whole entry, looked up): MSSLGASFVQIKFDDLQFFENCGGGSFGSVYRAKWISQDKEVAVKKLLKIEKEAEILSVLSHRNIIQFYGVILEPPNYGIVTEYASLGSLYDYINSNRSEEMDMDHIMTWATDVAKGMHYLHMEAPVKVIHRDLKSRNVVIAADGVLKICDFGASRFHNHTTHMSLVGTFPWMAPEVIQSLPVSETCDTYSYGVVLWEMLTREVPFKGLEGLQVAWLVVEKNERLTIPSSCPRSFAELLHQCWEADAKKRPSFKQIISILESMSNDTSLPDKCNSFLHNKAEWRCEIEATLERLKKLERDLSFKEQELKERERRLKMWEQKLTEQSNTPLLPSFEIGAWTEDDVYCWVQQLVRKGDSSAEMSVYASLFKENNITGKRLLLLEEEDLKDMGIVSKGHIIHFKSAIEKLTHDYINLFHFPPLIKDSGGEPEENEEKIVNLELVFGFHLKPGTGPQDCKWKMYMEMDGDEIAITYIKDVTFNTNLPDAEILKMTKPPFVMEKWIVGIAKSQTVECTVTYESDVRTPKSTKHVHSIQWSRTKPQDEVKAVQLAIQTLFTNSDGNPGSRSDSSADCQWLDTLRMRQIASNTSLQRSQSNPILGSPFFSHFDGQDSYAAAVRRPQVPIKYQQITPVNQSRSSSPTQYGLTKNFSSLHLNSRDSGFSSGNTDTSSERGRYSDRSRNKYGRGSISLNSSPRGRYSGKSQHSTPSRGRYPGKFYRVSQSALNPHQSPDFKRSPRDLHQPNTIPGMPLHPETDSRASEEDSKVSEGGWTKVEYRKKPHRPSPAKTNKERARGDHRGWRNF
UniProt Q02750, sequence (Q02750 whole entry, looked up): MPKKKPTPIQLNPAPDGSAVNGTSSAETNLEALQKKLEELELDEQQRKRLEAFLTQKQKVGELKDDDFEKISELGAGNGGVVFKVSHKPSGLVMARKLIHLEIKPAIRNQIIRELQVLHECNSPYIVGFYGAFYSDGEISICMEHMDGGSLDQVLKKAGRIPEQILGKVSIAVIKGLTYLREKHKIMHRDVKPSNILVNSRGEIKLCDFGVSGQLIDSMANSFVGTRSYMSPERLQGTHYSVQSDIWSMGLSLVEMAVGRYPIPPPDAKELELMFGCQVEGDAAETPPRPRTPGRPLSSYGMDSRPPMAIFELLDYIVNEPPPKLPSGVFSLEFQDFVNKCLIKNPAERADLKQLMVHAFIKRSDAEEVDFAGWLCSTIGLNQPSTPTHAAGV
UniProt Q92615, sequence (Q92615 whole entry, looked up): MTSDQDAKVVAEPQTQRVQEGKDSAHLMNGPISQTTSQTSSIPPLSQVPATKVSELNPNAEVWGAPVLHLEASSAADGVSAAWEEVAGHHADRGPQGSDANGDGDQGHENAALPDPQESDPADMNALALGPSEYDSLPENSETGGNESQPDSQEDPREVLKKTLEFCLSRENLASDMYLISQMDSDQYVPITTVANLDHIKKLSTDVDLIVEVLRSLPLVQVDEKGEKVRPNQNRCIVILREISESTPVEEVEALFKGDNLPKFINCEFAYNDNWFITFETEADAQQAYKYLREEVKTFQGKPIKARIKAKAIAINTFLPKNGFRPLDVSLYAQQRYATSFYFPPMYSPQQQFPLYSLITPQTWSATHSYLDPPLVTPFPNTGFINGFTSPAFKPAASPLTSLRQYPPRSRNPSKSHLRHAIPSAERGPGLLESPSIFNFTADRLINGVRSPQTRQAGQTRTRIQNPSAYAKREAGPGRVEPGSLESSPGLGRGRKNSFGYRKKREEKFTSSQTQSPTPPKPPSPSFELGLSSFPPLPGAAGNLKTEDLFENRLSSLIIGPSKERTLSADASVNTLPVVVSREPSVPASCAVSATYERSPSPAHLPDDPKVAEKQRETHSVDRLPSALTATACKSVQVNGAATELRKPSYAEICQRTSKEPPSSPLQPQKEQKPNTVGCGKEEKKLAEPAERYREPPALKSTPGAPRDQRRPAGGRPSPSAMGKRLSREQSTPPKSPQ
UniProt Q96A72, sequence (Q96A72 whole entry, looked up): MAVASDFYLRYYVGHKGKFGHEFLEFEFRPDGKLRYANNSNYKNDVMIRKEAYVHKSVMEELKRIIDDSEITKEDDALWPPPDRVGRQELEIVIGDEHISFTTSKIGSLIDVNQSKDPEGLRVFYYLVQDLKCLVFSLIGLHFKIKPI
UniProt Q8NC54, sequence (Q8NC54 whole entry, looked up): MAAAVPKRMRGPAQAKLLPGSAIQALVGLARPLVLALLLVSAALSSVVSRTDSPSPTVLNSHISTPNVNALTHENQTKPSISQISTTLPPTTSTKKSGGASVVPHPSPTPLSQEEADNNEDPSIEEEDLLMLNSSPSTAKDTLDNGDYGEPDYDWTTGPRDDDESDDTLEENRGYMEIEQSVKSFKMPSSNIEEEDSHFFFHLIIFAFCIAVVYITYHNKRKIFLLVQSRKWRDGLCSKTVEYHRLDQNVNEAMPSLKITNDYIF
UniProt P20700, sequence (P20700 whole entry, looked up): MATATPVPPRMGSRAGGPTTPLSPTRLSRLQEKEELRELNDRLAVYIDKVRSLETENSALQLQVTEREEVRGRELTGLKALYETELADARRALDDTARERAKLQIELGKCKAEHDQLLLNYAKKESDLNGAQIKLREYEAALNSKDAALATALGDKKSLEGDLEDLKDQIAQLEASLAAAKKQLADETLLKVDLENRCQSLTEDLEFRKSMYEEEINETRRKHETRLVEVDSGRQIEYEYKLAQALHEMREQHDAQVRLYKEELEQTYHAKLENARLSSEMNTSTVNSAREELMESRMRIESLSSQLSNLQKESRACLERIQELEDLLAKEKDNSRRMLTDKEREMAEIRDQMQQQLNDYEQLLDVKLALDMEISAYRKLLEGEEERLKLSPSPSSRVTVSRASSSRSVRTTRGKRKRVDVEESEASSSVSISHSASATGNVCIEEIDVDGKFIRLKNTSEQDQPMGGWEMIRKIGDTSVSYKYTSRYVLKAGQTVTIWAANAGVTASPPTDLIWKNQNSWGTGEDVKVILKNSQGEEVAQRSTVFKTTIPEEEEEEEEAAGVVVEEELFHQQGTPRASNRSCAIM

log2 fold change, inactive:
MCUR1 (UniProt Q96AQ8) 0.018, ITPRIP (UniProt Q8IWB1) 0.02, MAP2K1 (UniProt Q02750) -0.009, LPGAT1 (UniProt Q92604) 0.018, LMNB1 (UniProt P20700) 0.1, LTV1 (UniProt Q96GA3) -0.075, MAIP1 (UniProt Q8WWC4) 0.034, MIER1 isoform 12 (UniProt Q8N108) -0.006, KCT2 (UniProt Q8NC54) -0.013, KPNA4 (UniProt O00629) 0.031, MAPK12 (UniProt P53778) 0.019, LDLR (UniProt P01130) -0.022, LMF2 (UniProt Q9BU23) 0.067, LTN1 isoform 3 (UniProt O94822) 0.039, LRPPRC (UniProt P42704) 0.227, MAD2L1 (UniProt Q13257) 0.028, LARP4B (UniProt Q92615) 0.016, ILK (UniProt Q13418) -0.075, LTO1 (UniProt Q8WV07) 0.101, KIF3A (UniProt Q9Y496) -0.002, MAP3K20 (UniProt Q9NYL2) -0.254, MAGOHB (UniProt Q96A72) 0.037, MAP3K4 isoform 2 (UniProt Q9Y6R4) -0.033
